Compounds without any hit were thinned out: in the full panel of roughly 79,000, 15% have a hit. Values without a mark were called inactive. Activity calls are given as the source filed them. Cut-off read from the data, not from the text of the source: active = growth inhibition above about 70%; inactive = the rest.
test: NCI Yeast Anticancer Drug Screen. Data for the cln2 rad14 strain (AID 165);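 note: 0% = growth equal to vehicle treated cultures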; details: S. cerevisiae cln2 rad14 strain, at 50.0 µM, stronger effect = higher value
In short: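 Growth of compound-exposed yeast (cln2 rad14 genotype) measured and expressed as inhibition relative to vehicle.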

Row | SMILES | growth inhibition
1 | Cc1cc2c(Br)cc(Br)c(O)c2nc1C(=O)c1ccccc1 | 43.9%
2 | N=C1c2ccccc2-c2ccccc21 | 12.1%
3 | COc1ccc(-c2cn(-c3ccccc3)c3ncnc(N)c23)cc1 | 33.8%
4 | Nc1ccc(N=Nc2ccccc2)c2ccccc12 | 98.5% (active)
5 | CS(=O)(=O)C(=Cc1ccccc1Cl)S(C)(=O)=O | 12.1%
6 | O=C1c2ccccc2C(=O)c2sc(Nc3cc(Cl)ccc3Cl)nc21 | 86.5% (active)
7 | COC1=CC(=O)c2c(O)c3c(c(O)c2C1=O)C=C(C)OC3O (stereo not drawn) | 47.1%
8 | NC(=S)N/N=C1\NC(=O)/C(=C/c2ccc3c(c2)OCO3)S1 | -13.9%
9 | CCN(CC)P(=S)(c1ccccc1CCP(=S)(c1ccccc1)c1ccccc1)N(CC)CC | 96.8% (active)
10 | CCC(=O)Oc1c(Cl)cc(Cl)c(Cl)c1Cl | 5.45%
11 | CCOC(=O)C(C)(C)C | 25.6%
12 | COC1=CC(=O)c2ncccc2C1=O | 89.2% (active)
13 | O=C1CCSC(=S)N1c1ccccc1C(F)(F)F | 98.6% (active)
14 | O=C1c2cccc(NCCNCCO)c2C(=O)c2cccc(NCCNCCO)c21 | 15.4%
15 | CCOc1cc2c(cc1O)CC[C@@H]1[C@@H]2CC[C@]2(C)[C@@H](O)CC[C@@H]12 | 33.4%
16 | S=C(N/N=C/c1ccccn1)N1CC2CCC(CC2)C1 | 93.2% (active)
17 | COc1ccc(Nc2nc3ccccc3s2)cc1 | -66%
18 | O=C(OCC1OC(OCC(OC(=O)c2ccccc2)C(OC(=O)c2ccccc2)C(OC(=O)c2ccccc2)c2cnn(-c3ccccc3)n2)C(OC(=O)c2ccccc2)C(OC(=O)c2ccccc2)C1OC(=O)c1ccccc1)c1ccccc1 (stereo not drawn) | 98.6% (active)
19 | O=C(CBr)Nc1ccc(Cc2ccc(NC(=O)CBr)cc2)cc1 | 97.1% (active)
20 | CCOC(=O)Sc1nc2ccccc2[nH]1 | 13.7%

Row | SMILES | growth inhibition
21 | C=C1OC(=O)C(=O)N1CC(=O)O | 44.9%
22 | Nc1ncnc2c1ncn2C1OCC(O)C1O (stereo not drawn) | 64.5%
23 | CCOC(=O)C(Cc1cc(I)c(Oc2ccc(OC)cc2)c(I)c1)NC(C)=O (stereo not drawn) | 89.3% (active)
24 | BrCc1ccc([Si](c2ccccc2)(c2ccccc2)c2ccc(CBr)cc2)cc1 | 78.5% (active)
25 | O=C1OC(C2OC(=O)C(=O)C2C(=O)c2ccc(Cl)cc2)C(C(=O)c2ccc(Cl)cc2)C1=O (stereo not drawn) | 29.6%
26 | Cc1ccc2c(c1)NC(=O)C(N=[N+]=[N-])(c1ccccc1)C2=O (stereo not drawn) | 91.3% (active)
27 | NC(=O)C1CCCN1C(=O)C1CCCN(Cc2cc(CN3CCCC(C(=O)N4CCCC4C(N)=O)C3)cc(CN3CCCC(C(=O)N4CCCC4C(N)=O)C3)c2)C1 (stereo not drawn) | 16.9%
28 | CCCCN(CCCC)CC(O)Cc1cc2ccccc2c2ccccc12 (stereo not drawn) | 62.6%
29 | CN(/N=C\c1cccc([N+](=O)[O-])c1)C(c1cccc([N+](=O)[O-])c1)N(C)/N=C/c1cccc([N+](=O)[O-])c1 (stereo not drawn) | 8.75%
30 | O=C(CCl)NC(=O)N(/N=C/c1ccco1)c1ccccc1 | -16.1%
31 | CC1CCN(CCCOC(=O)c2ccccc2)CC1 | 77% (active)
32 | COC(=O)C1=C(C(=O)OC)C2C(C)=CC(C)=CN2C(C(=O)OC)=C1C(=O)OC (stereo not drawn) | 74.3% (active)
33 | CO/N=C/c1ccc([N+](=O)[O-])s1 | 7.5%
34 | N/C(=N\N=C/c1ccc(O)c(O)c1O)NO | 17.7%
35 | CC1=C[P+](c2ccccc2)(c2ccccc2)C=C(c2ccccc2)O1 | 84.8% (active)
36 | CC(C)SC(=S)Nc1ccc(Cl)c([N+](=O)[O-])c1 | 99.2% (active)
37 | Nc1ccc2oc(=O)c3ccccc3c2c1 | 6.8%
38 | CCCCCSc1nc2ncnc(N)c2[nH]1 | 28.9%
39 | CC(C)Cn1cnc2c(SCc3cccc(F)c3)nc(N)nc21 | -10.2%

test: NCI Yeast Anticancer Drug Screen. Data for the bub3 strain (AID 167); details: S. cerevisiae bub3 mutant strain, at 5.0 µM (retest, dose inferred, filed as 0.5), stronger effect = higher value
In short: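 Steps: expose the mutant yeast strain to compound; grow alongside vehicle-treated cultures; measure growth; express inhibition against the vehicle cultures.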

Row | SMILES | growth inhibition
40 | Cc1cc2c(Br)cc(Br)c(O)c2nc1C(=O)c1ccccc1 | 20%
41 | N=C1c2ccccc2-c2ccccc21 | 19%
42 | COc1ccc(-c2cn(-c3ccccc3)c3ncnc(N)c23)cc1 | 2%
43 | Nc1ccc(N=Nc2ccccc2)c2ccccc12 | 2%
44 | CS(=O)(=O)C(=Cc1ccccc1Cl)S(C)(=O)=O | 0%
45 | O=C1c2ccccc2C(=O)c2sc(Nc3cc(Cl)ccc3Cl)nc21 | 87% (active)
46 | COC1=CC(=O)c2c(O)c3c(c(O)c2C1=O)C=C(C)OC3O (stereo not drawn) | -4%
47 | NC(=S)N/N=C1\NC(=O)/C(=C/c2ccc3c(c2)OCO3)S1 | 9%
48 | CCN(CC)P(=S)(c1ccccc1CCP(=S)(c1ccccc1)c1ccccc1)N(CC)CC | -2%
49 | CCC(=O)Oc1c(Cl)cc(Cl)c(Cl)c1Cl | -3%
50 | CCOC(=O)C(C)(C)C | 2%
51 | COC1=CC(=O)c2ncccc2C1=O | 2%
52 | O=C1CCSC(=S)N1c1ccccc1C(F)(F)F | 0%
53 | O=C1c2cccc(NCCNCCO)c2C(=O)c2cccc(NCCNCCO)c21 | 15%
54 | CCOc1cc2c(cc1O)CC[C@@H]1[C@@H]2CC[C@]2(C)[C@@H](O)CC[C@@H]12 | 25%
55 | S=C(N/N=C/c1ccccn1)N1CC2CCC(CC2)C1 | 99% (active)
56 | COc1ccc(Nc2nc3ccccc3s2)cc1 | 5%
57 | O=C(OCC1OC(OCC(OC(=O)c2ccccc2)C(OC(=O)c2ccccc2)C(OC(=O)c2ccccc2)c2cnn(-c3ccccc3)n2)C(OC(=O)c2ccccc2)C(OC(=O)c2ccccc2)C1OC(=O)c1ccccc1)c1ccccc1 (stereo not drawn) | -12%
58 | O=C(CBr)Nc1ccc(Cc2ccc(NC(=O)CBr)cc2)cc1 | 17%
59 | CCOC(=O)Sc1nc2ccccc2[nH]1 | 2%

Row | SMILES | growth inhibition
60 | C=C1OC(=O)C(=O)N1CC(=O)O | -70%
61 | Nc1ncnc2c1ncn2C1OCC(O)C1O (stereo not drawn) | 20%
62 | CCOC(=O)C(Cc1cc(I)c(Oc2ccc(OC)cc2)c(I)c1)NC(C)=O (stereo not drawn) | 39%
63 | BrCc1ccc([Si](c2ccccc2)(c2ccccc2)c2ccc(CBr)cc2)cc1 | -2%
64 | O=C1OC(C2OC(=O)C(=O)C2C(=O)c2ccc(Cl)cc2)C(C(=O)c2ccc(Cl)cc2)C1=O (stereo not drawn) | 9%
65 | Cc1ccc2c(c1)NC(=O)C(N=[N+]=[N-])(c1ccccc1)C2=O (stereo not drawn) | -7%
66 | NC(=O)C1CCCN1C(=O)C1CCCN(Cc2cc(CN3CCCC(C(=O)N4CCCC4C(N)=O)C3)cc(CN3CCCC(C(=O)N4CCCC4C(N)=O)C3)c2)C1 (stereo not drawn) | -23%
67 | CCCCN(CCCC)CC(O)Cc1cc2ccccc2c2ccccc12 (stereo not drawn) | 0%
68 | CN(/N=C\c1cccc([N+](=O)[O-])c1)C(c1cccc([N+](=O)[O-])c1)N(C)/N=C/c1cccc([N+](=O)[O-])c1 (stereo not drawn) | -7%
69 | O=C(CCl)NC(=O)N(/N=C/c1ccco1)c1ccccc1 | 3%
70 | CC1CCN(CCCOC(=O)c2ccccc2)CC1 | 31%
71 | COC(=O)C1=C(C(=O)OC)C2C(C)=CC(C)=CN2C(C(=O)OC)=C1C(=O)OC (stereo not drawn) | 2%
72 | CO/N=C/c1ccc([N+](=O)[O-])s1 | -61%
73 | N/C(=N\N=C/c1ccc(O)c(O)c1O)NO | -4%
74 | CC1=C[P+](c2ccccc2)(c2ccccc2)C=C(c2ccccc2)O1 | 64%
75 | CC(C)SC(=S)Nc1ccc(Cl)c([N+](=O)[O-])c1 | 12%
76 | Nc1ccc2oc(=O)c3ccccc3c2c1 | -3%
77 | CCCCCSc1nc2ncnc(N)c2[nH]1 | 7%
78 | CC(C)Cn1cnc2c(SCc3cccc(F)c3)nc(N)nc21 | 2%
